Rab9 promoter act – qHTS Assay for Rab9 Promoter Activators. AID 485297, 2010. Potency, µM (titrated, usually from 9.22 µM), hits mostly activators. Huh7 Rab9 promoter-luciferase reporter, luminescence, 24 h. hit rate 2.8% among 320,000; note: nearly all actives have a fitted effect of over 60% in size
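Luminescence read-out: Huh7 cells stably expressing Rab9-luciferase, treated 24 h with compound at 37 °C, then lysed with luciferase reagent for 10 min at ambient before reading.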
ELG1 DNA repair – qHTS screen for small molecules that inhibit ELG1-dependent DNA repair in human embryonic kidney (HEK293T) cells expressing luciferase-tagged ELG1. HEK293T ELG1-luciferase reporter, luminescence, 16 h; DNA damage induced by 5-fluorouridine. Potency, µM (doses to about 46.1 µM), most hits filed as inhibitors. hit rate 2.3% among 330,000. AID 504467, 2011; note: nearly all actives have a fitted effect of over 55% in size
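5-Fluorouridine DNA damage + compound/DMSO, 2,000 cells/well, 16 h, 37 °C/5% CO2. ONE-Glo, 30 min RT, luminescence. Readout = decrease in reporter signal.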
SMN2 splice enh – qHTS Assay for Enhancers of SMN2 Splice Variant Expression | HEK293 SMN2-luciferase splicing reporter, luminescence, 30-36 h | hit rate 2.8% among 210,000 | Potency, µM (series often up to 46.1 µM), actives largely listed as activators | AID 1458, 2008; note: nearly all actives have a fitted effect of over 55% in size
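qHTS luciferase splicing reporter: luminescence rises when SMN2 exon 7 is included in transfected HEK293 cells. Compound exposure lasted 30-36 h at 37C, with 4.5 mM final sodium butyrate as control, followed by a ONE-Glo read.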
ELG1 genotoxic – qHTS screen for small molecules that induce genotoxicity in human embryonic kidney (HEK293T) cells expressing luciferase-tagged ELG1; HEK293T ELG1-luciferase reporter, luminescence, 16 h; Potency, µM (doses to about 46 µM), hits mostly activators; hit rate 1.3% among 330,000; AID 504466, 2011; note: nearly all actives have a fitted effect of over 60% in size
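Step 1: seed 2,000 HEK293T ELG1-luciferase cells per well. Step 2: add compound or DMSO, incubate 16 hr at 37 °C. Step 3: ONE-Glo, 30 min at room temperature, read luminescence.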
FLuc modulator – qHTS profiling assay for firefly luciferase inhibitor/activator using purifed enzyme and Km concentrations of substrates (counterscreen for miR-21 project); Luciferin 4-monooxygenase (Photinus pyralis), P08659; purified FLuc, Km substrates, luminescence inhibition; Potency, µM (doses to about 57.5 µM), usual class: inhibitors; hit rate 6.9% among 360,000; AID 588342, 2011; note: nearly all actives have a fitted effect of over 55% in size
Target sequence (P08659 whole entry, looked up): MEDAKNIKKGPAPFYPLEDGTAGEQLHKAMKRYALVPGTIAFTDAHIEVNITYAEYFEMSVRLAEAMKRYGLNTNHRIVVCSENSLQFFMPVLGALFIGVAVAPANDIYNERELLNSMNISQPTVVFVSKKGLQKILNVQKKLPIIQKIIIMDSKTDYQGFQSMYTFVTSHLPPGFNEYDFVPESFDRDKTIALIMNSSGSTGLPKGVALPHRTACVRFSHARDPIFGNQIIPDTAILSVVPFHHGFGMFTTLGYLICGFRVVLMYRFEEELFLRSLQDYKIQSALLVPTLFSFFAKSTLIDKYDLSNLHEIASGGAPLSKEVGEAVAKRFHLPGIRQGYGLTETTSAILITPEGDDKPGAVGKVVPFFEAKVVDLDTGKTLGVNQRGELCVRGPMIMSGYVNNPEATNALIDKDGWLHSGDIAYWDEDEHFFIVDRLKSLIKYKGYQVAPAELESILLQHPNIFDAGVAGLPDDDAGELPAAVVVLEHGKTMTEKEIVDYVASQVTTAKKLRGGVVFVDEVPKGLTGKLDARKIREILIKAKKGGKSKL
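Biochemical qHTS of compounds, final roughly 60 µM downward over six points, against 10 nM purified firefly luciferase using Km concentrations of substrates (10 uM D-luciferin, 10 uM ATP) in Tris acetate pH 7.5 buffer; luminescence output.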
NPC1 prom act – qHTS Assay for NPC1 Promoter Activators | Huh7 NPC1 promoter luciferase reporter, 24 h | Potency, µM (titrated, usually from 9.22 µM), most hits filed as activators | hit rate 2.4% among 320,000 | AID 485313, 2010; note: nearly all actives have a fitted effect of over 60% in size
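Quantitative HTS used a cell-based reporter: Huh7 cells stably bearing the NPC1 promoter upstream of luciferase were treated with compounds for 24 h, and promoter activation was read as luminescence.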
Of the large screens only hits and unclear results are named; the others gave an inactive call; ! = a repeat was not active. Shown are actives, neighbours in structure and some others; about 9.2% of the full set was active somewhere. Calls come from the whole dose curve; as a rule, active = well fitted curve in the direction sought with a large enough effect; inconclusive = small, poorly fitted or top-dose-only effect, or another doubt; inactive = no such curve, though single readings can be large; an effect the other way counts as inactive or inconclusive.

C[C@@]12CCC=C[C@H]1[C@H](c1ccc(F)c(/C=C/c3ccccc3)c1)N(Cc1ccccc1)C2=O	none (no result: SMN2 splice enh)
CN1C(=O)c2ccc(NC(=O)c3c(C(=O)O)cccc3[N+](=O)[O-])cc2C1=O	none (no result: SMN2 splice enh)
COc1ccc(OCC(=O)Nc2nnc(S(=O)(=O)N3CCCCCC3)s2)cc1	FLuc modulator 15µM! (no result: SMN2 splice enh)
O=C(CSCc1ccc(Cl)cc1)Nc1ccc2c(c1)OCO2	FLuc modulator inconclusive
CCOC(=O)c1cc(=O)n2[nH]c(-c3ccc(C)cc3)cc2n1	SMN2 splice enh inconclusive, ELG1 genotoxic inconclusive, FLuc modulator 13µM
CN1CCN(C(=O)c2ccc(COc3ccc(Cl)cc3Cl)cc2)CC1	FLuc modulator 12µM
CC(Sc1nc2ccccc2c(=O)n1CC1CCCO1)C(=O)N(C)c1ccccc1 (stereo unspecified)	ELG1 DNA repair inconclusive (no result: SMN2 splice enh)
Brc1cccc(-c2n[nH]c(-c3ccccc3)n2)c1	Rab9 promoter act 3.5µM, ELG1 DNA repair inconclusive, SMN2 splice enh 10µM, ELG1 genotoxic 2.3µM, FLuc modulator 3µM, NPC1 prom act 6.3µM
CCCCn1c(-c2ccccc2)cnc1SCC(=O)NCCc1ccc(OC)c(OC)c1	ELG1 DNA repair inconclusive, FLuc modulator 17µM
CC(C)(C)OC(=O)NCCCCCNC(=O)c1nc[nH]c1C(=O)N1CCc2ccccc2C1	ELG1 DNA repair 16.4µM (no result: Rab9 promoter act, SMN2 splice enh, FLuc modulator, NPC1 prom act)
CC(C)Oc1ccc(C(=O)Nc2c3c(nn2C(C)(C)C)CS(=O)(=O)C3)cc1	none (no result: SMN2 splice enh)
COc1cccc(NC(=O)COC(=O)c2ccccc2F)c1	FLuc modulator 12µM
CN(C)/C=C/C(=O)c1ccccc1	none (no result: SMN2 splice enh)
CCC(C)Nc1ncnc2c1cnn2Cc1ccc(Cl)cc1 (stereo unspecified)	ELG1 DNA repair inconclusive
O=c1cc(C(F)(F)F)[nH]c(=S)n1-c1ccccc1	none (no result: SMN2 splice enh)
NC(=O)c1nn2c(C(F)(F)F)cc(-c3ccc(Br)cc3)nc2c1Cl	none (no result: Rab9 promoter act, ELG1 DNA repair, SMN2 splice enh, ELG1 genotoxic, NPC1 prom act)
Cc1ccc(-c2noc(C3CCN(C(=O)Nc4ccc(C#N)cc4)CC3)n2)o1	ELG1 DNA repair 25.9µM
COc1ccc(C(=O)Nc2ccccc2C(=O)NC(Cc2ccc(O)cc2)C(=O)NNC(=O)c2ccccc2)cc1 (stereo unspecified)	ELG1 DNA repair 16µM, FLuc modulator 4.8µM
O=C(Nc1ccccc1)O/N=C/c1ccc(F)cc1	Rab9 promoter act 0.79µM, ELG1 DNA repair inconclusive, ELG1 genotoxic inconclusive, FLuc modulator 2.4µM, NPC1 prom act 0.63µM (no result: SMN2 splice enh)
COC(=O)CSc1nnc(-c2ccc(OC)c(OC)c2)o1	none
COc1ccc(NC(=O)CN(C)CC(=O)N2CCCCCC2)cc1	none (no result: SMN2 splice enh)
Nc1nc(-c2ccccc2)cn1N	ELG1 DNA repair inconclusive
Cc1nc2ccc(NC(=O)c3sccc3C)cc2s1	Rab9 promoter act 2.2µM, ELG1 DNA repair inconclusive, SMN2 splice enh 11µM, ELG1 genotoxic inconclusive, FLuc modulator 7.6µM, NPC1 prom act 1.8µM
Cc1nn(-c2ccccc2)cc1C(=S)Nc1ccccc1	Rab9 promoter act inconclusive, ELG1 DNA repair inconclusive, FLuc modulator 12µM, NPC1 prom act inconclusive
Cc1ccc(CCNS(=O)(=O)c2ccc3c(c2)N(C)CCO3)cc1	none (no result: SMN2 splice enh)
